# An excerpt weighted towards active compounds, which were near 4.7% of everything screened.
# tim23-1 inh: tim23-1 yeast growth inhibition; S. cerevisiae tim23-1 growth, BacTiter-Glo luminescence, 24 h; AID 463212; inhibition, % at 20 µM; 1.3% of 330,000 active;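 active = growth inhibition of the mutant yeast at or above 50%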;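 note: temperature-sensitive mutant grown at 25 °C; plate controls were DMSO-treated mutant yeast for no effect and medium wells lacking yeast for full effect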
# tim10-1 inh: inhibits growth of tim10-1 mutant yeast; AID 463190; S. cerevisiae tim10-1 ts strain growth, BacTiter-Glo, 24 h; inhibition, % at 20 µM; 2.2% of 330,000 active;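 active = inhibition of at least 40%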;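 note: mutant grown at 25 °C; 0% = DMSO wells with yeast and 100% = wells holding no yeast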
# PfHsp90 yeast 2: growth inhibition of yeast expressing Plasmodium Hsp90. S. cerevisiae expressing PfHsp90, BacTiter-Glo ATP, 48 h; yeast lacking PDR1 and PDR3 efflux regulators. inhibition, % at 9.4 µM. 0.32% of 310,000 active;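 active = every replicate shows inhibition above about 80%, whatever the replicate mean, limit read from the data; inconclusive = mean inhibition reaches the set limit but some replicate falls short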;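 note: 0% = DMSO neutral controls and 100% = 20 µM radicicol positive controls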
# EBI2 block: antagonists of human EBI2 receptor; P32249; EBI2 beta-arrestin recruitment, luminescence, 7a,25-OHC stimulated; inhibition, % at 5 µM; 0.81% of 360,000 active; AID 651636; in the data active = inhibition above about 38%;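 note: enzyme fragment complementation signal reports receptor beta-arrestin coupling in cells; 0% = agonist plus DMSO wells and 100% = wells without agonist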
# Target sequence (P32249 whole entry, looked up, the tested form may be a part): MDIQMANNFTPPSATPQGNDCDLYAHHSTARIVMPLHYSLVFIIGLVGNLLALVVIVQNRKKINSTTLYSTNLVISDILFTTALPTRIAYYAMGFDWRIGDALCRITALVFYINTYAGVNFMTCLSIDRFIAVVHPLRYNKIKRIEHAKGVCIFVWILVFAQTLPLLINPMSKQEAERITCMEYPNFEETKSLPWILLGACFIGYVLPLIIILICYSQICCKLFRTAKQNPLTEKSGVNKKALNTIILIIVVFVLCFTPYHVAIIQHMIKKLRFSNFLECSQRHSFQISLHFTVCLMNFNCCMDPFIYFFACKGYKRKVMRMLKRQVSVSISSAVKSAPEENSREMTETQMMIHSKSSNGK
# SKKanGAS inh: blocks kanamycin growth of S. pyogenes SKKanGAS strain; 1.3% of 300,000 active; BacTiter-Glo, 6 h; inhibition, % at 7.5 µM;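 active = mean replicate score, as percent of positive control median, at least 50; inconclusive = mean below 50 but one replicate at or above 50; inactive = mean and every replicate below 50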;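 note: strain carries kanamycin resistance gene driven by streptokinase promoter and grows in 40 µg/ml kanamycin; loss of luminescence reflects streptokinase promoter inhibition or plain growth inhibition; 0% = median of DMSO wells and 100% = positive control at its reference dose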
# TIM10 inh: inhibits growth of TIM10 yeast strain; S. cerevisiae TIM10 strain growth, BacTiter-Glo luminescence, 24 h; inhibition, % at 10 µM; 1.4% of 330,000 active; AID 463195;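 active = inhibition of 40% or more at the single tested concentration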;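 note: wild-type TIM10 isogenic control strain grown at permissive 25 °C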
# tim10-1 confirm: tim10-1 yeast growth inhibition, confirmed. AID 463213. S. cerevisiae tim10-1 ts strain growth, BacTiter-Glo, 24 h. inhibition, % at 20 µM. shares compounds with tim10-1 inh. 56% of 7,400 active;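 active = inhibition of yeast growth at or above a set limit in either of two repeat tests at 20 µM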;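 note: tim10-1 mutant grown at permissive 25 °C to find synthetic lethal compounds; 0% = DMSO yeast wells and 100% = medium wells without yeast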
# * hit, by the source's call; ? = inconclusive; / = no result shown.
SMILES,tim23-1 inh,tim10-1 inh,PfHsp90 yeast 2,EBI2 block,SKKanGAS inh,TIM10 inh,tim10-1 confirm
CCCCNC(=O)c1ccccc1Cl,-4,11,/,-5,2,-4,/
O=C(NC1CCN(S(=O)(=O)c2ccccc2)CC1)c1ccccc1,7,-11,21,4,4,-2,/
O=C(COc1ccc2ccccc2c1)NNC(=O)c1ccc([N+](=O)[O-])cc1,-7,-8,9,0,-13,-12,/
Cc1cc(=O)c(C(=O)O)c(C)n1-c1ccccc1,/,/,-1,3,/,/,/
COC(=O)C[C@@H]1CC[C@@H](NC(C)=O)[C@@H](CO)O1,/,/,/,-1,/,/,/
COCCCNC(=O)c1c(N)n(/N=C/c2cccs2)c2nc3ccccc3nc12,15,42*,1,19,3,28,-3
Cc1cccc(NC(=O)c2ccc(S(=O)(=O)N3CCCCC3C)cc2)n1 (centres undefined),36,41*,-7,12,44,18,15
NC(=O)c1cccc(-c2ccnc3c2CC(C(=O)NCc2ccccc2)O3)c1 (centres undefined),/,/,/,-11,/,/,/
O=C(NC1=NCCS1)c1cc(-c2cccnc2)nc2ccccc12,15,18,-27,-8,-6,21,/
COCC(C)OC(=O)C(C#N)c1nc2ccccc2nc1N1CCN(Cc2ccccc2)CC1 (centres undefined),35,30,-12,34,13,3,/
COc1cccc(NC(=O)c2ccc3nc(C)sc3c2)c1,10,-16,2,8,-6,-15,/
CCOc1ccccc1N1CCN(CC(=O)NC(C)c2ccccc2)CC1 (centres undefined),5,9,-1,2,-3,4,/
COCCn1c(-c2ccc(OC)cc2)cnc1SCC(=O)Nc1cccc2ccccc12,26,45*,3,7,-8,-9,9
CCC(=O)Nc1ccc2ccccc2c1,6,8,-12,-3,-3,-12,/
CCN(CC)S(=O)(=O)c1cccc(NC(=O)c2ccc(SC)cc2OC)c1,32,43*,27,17,7,20,37*
COc1ccc(NC(=O)c2ccc(Cl)c(S(=O)(=O)N3CCc4ccccc4C3)c2)cn1,15,47*,17,1,17,20,19
O=C(O)c1ccc(Nc2nc(-c3ccccc3)nc3ccccc23)cc1,15,53*,0,-2,17,4,15
CCOC(=O)N1CCC(NC(=O)c2ccc3c(c2)N=C(C)c2c(C)ccc(C)c2S3)CC1,45,44*,-17,0,9,22,3
COc1ccc(NC(=O)CSc2ncc(-c3ccc(F)cc3)n2Cc2ccco2)cc1,25,23,-10,8,21,34,/
CC(=O)NNC(=O)c1[nH]c2ccc(Br)cc2c1-c1ccccc1,11,19,2,10,-2,13,/
COc1ccc(C2=CC(=O)CC(c3ccc(F)cc3)C2)cc1 (centres undefined),-20,30,20,40,-2,-2,/
Oc1cccc(-c2nc3ccccc3s2)c1,47,34,-21,11,-11,29,/
CCN(CC)C(=O)c1cccc(NC(=O)c2cc(-c3ccccn3)nc3ccccc23)c1,15,18,/,0,/,-4,/
Cc1cccc(OCc2nnc(SCC(=O)N3CCCC3)o2)c1,5,11,-10,6,-3,-12,/
COc1ccccc1C1CC(=O)Oc2cc(C)cc(C)c21 (centres undefined),42,17,3,0,/,1,/
SMILES,tim23-1 inh,tim10-1 inh,PfHsp90 yeast 2,EBI2 block,SKKanGAS inh,TIM10 inh,tim10-1 confirm
COCCOC(=O)C(C#N)c1nc2ccccc2nc1N1CCN(Cc2ccccc2)CC1 (centres undefined),25,25,23,29,9,23,/
CCOC(=O)c1c(NC(=O)CSc2nnc(CNc3ccc(OC)cc3)n2C)sc(C)c1C,33,41*,/,16,13,5,13
CCSc1nnc2ccc(-c3ccc(C)cc3)nn12,38,45*,-14,4,0,-5,24
O=C(c1ccc2c3n(nc2c1)-c1ccccc1CO3)N1CCCCC1,49,51*,34,-2,51*,33,48*
Cc1nc2cc(C(=O)OCC(=O)NC34CC5CC(CC(C5)C3)C4)ccc2n1-c1ccccc1,34,40*,-4,16,21,28,32*
COc1ccc(-c2nc(N)nc(C(F)(F)F)c2-c2ccccc2OC)c(O)c1,24,11,6,8,1,23,/
CN(C)S(=O)(=O)c1cccc(C(=O)Nc2ccccc2C(=O)NC2CC2)c1,8,-8,9,7,/,-1,/
O=S1(=O)N[C@@H](Cc2ccccc2)COc2cc(N3CC[C@H](O)C3)ccc21,/,/,/,-8,/,/,/
COc1ccc(S(=O)(=O)N2CN(Cc3ccco3)c3nc4ccccc4nc32)cc1,27,47*,-14,4,23,20,27
COC(=O)C(CC(=O)c1ccc(Br)cc1)n1ccnc1 (centres undefined),49,72*,/,/,10,34,44*
COc1ccc2cc(C3CC(c4ccco4)=NN3S(=O)(=O)c3ccccc3)c(Cl)nc2c1 (centres undefined),21,47*,12,-21,14,21,18
N/C(Cc1ccc([N+](=O)[O-])cc1)=N\OC(=O)Cc1ccccc1,15,51*,-1,-4,0,14,41*
Cc1cc(C)cc(Nc2ncc3c(n2)CC(c2ccco2)CC3=O)c1 (centres undefined),37,45*,15,8,15,34,33*
CCCCOC(=O)Nc1cccc(C(=O)OCC)c1,25,46*,11,3,1,7,26
O=C(c1cc(COc2cccc3cnccc23)on1)N1CCC(c2ccccc2Cl)C1 (centres undefined),32,51*,8,6,17,12,3
O=C(Nc1cc(S(=O)(=O)N2CCOCC2)ccc1N1CCCCC1)c1ccccc1,31,16,/,-28,/,13,/
COc1ccc(C(NC(C)=O)c2cc(Cl)c3cccnc3c2O)cc1OC (centres undefined),19,40*,-28,13,55*,16,29
O=C1OC(c2ccc(Cl)cc2)=N/C1=C\C=C\c1ccco1,44,14,14,-10,-2,24,/
COc1ccc(-c2cn3cccnc3n2)cc1NC(=O)C(C)C,-11,-28,25,0,-3,1,/
Clc1cccc(/C=N\Nc2nccs2)c1,47,48*,-48,-2,19,37,12

# Assay outcomes: PubChem, several laboratories
